Source: PubChem (National Center for Advancing Translational Sciences (NCATS))
NPC1 promoter act = qHTS Assay for NPC1 Promoter Activators | Huh7 NPC1 promoter luciferase reporter, 24 h | Potency, µM (top dose mostly 9.22 µM), for the others: top-dose activation, usual class: activators | 2.4% of 320,000 active; note: % of control where 0% means no effect; nearly all actives have a fitted effect of over 60% in size
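Cells: Huh7 expressing luciferase under the NPC1 promoter, 1500/well. Seeded 2 h, compound added, incubated 24 h at 37 °C. Luciferase reagent, 10 min ambient, then luminescence.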
FLuc counter = qHTS profiling assay for firefly luciferase inhibitor/activator using purifed enzyme and Km concentrations of substrates (counterscreen for miR-21 project) | 6.9% of 360,000 active | Potency, µM (series often up to 57.5 µM), for inactives: at the top dose activity change, negative = inhibition, usual class: inhibitors | Luciferin 4-monooxygenase (Photinus pyralis), P08659 | purified FLuc, Km substrates, luminescence inhibition;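 note: plate controls were vehicle for no effect and reference inhibitor for full effect; nearly all actives have a fitted effect of over 55% in size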
Target sequence (P08659 whole entry, looked up): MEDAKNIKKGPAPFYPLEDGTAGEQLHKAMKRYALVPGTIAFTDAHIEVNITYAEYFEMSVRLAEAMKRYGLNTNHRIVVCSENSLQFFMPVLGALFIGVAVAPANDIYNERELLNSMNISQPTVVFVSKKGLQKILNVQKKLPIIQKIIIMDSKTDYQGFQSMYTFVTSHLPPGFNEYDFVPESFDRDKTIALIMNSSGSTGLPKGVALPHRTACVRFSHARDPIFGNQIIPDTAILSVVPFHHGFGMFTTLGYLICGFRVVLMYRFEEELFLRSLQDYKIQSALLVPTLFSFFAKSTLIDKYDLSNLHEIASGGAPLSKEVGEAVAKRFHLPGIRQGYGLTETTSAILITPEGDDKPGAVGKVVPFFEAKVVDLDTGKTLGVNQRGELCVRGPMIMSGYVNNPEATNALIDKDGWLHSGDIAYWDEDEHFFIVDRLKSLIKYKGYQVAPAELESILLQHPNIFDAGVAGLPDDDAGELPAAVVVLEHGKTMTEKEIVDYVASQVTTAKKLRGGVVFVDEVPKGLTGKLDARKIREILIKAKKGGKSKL
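Biochemical qHTS of compounds, final roughly 60 µM downward over six points, against 10 nM purified firefly luciferase using Km concentrations of substrates (10 uM D-luciferin, 10 uM ATP) in Tris acetate pH 7.5 buffer; luminescence output.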
ELG1 genotoxic = qHTS screen for small molecules that induce genotoxicity in human embryonic kidney (HEK293T) cells expressing luciferase-tagged ELG1 | HEK293T ELG1-luciferase reporter, luminescence, 16 h | AID 504466, 2011 | Potency, µM (series often up to 46 µM), without a hit: at the top dose activity change, positive = activation, hits mostly activators | 1.3% of 330,000 active; note: % of control where 0% means no effect; nearly all actives have a fitted effect of over 60% in size
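Step 1: seed 2,000 HEK293T ELG1-luciferase cells per well. Step 2: add compound or DMSO, incubate 16 hr at 37 °C. Step 3: ONE-Glo, 30 min at room temperature, read luminescence.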
ELG1 DNA repair = qHTS screen for small molecules that inhibit ELG1-dependent DNA repair in human embryonic kidney (HEK293T) cells expressing luciferase-tagged ELG1. HEK293T ELG1-luciferase reporter, luminescence, 16 h; DNA damage induced by 5-fluorouridine. Potency, µM (titrated, usually from 46.1 µM), without a hit: top-dose activity change, negative = inhibition, hits mostly inhibitors. 2.3% of 330,000 active; note: % is set by controls: 0 for no effect and ±100 for the full control effect; nearly all actives have a fitted effect of over 55% in size
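DMSO vehicle served as the neutral condition. Each well held 2,000 cells given 5-fluorouridine plus compound; after 16 hr at 37 °C/5% CO2, ONE-Glo was added and luciferase measured 30 min later.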
Rab9 promoter act = qHTS Assay for Rab9 Promoter Activators; Huh7 Rab9 promoter-luciferase reporter, luminescence, 24 h; Potency, µM (highest dose often 9.22 µM), for the others: at the highest dose activation, negative = inhibition, actives largely listed as activators; 2.8% of 320,000 active; note: % of control where 0% means no effect; nearly all actives have a fitted effect of over 60% in size
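Steps: seed 1500 Huh7 Rab9-luc cells per well, rest 2 h at 37 °C; add compound in DMSO; incubate 24 h; add luciferase reagent, 10 min ambient; read luminescence.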
SMN2 splice up = qHTS Assay for Enhancers of SMN2 Splice Variant Expression; HEK293 SMN2-luciferase splicing reporter, luminescence, 30-36 h; Potency, µM (titrated, usually from 46.1 µM), inactives show top-dose activity change, positive = activation, usual class: activators; 2.8% of 210,000 active; note: % of control where 0% means no effect; nearly all actives have a fitted effect of over 55% in size
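HEK293 cells carry an SMN2 […]–luciferase reporter in which exon 7 inclusion puts luciferase in frame. Cells were plated 10-12 h before compound addition, then incubated 30-36 h at 37C. ONE-Glo luminescence was read; sodium butyrate at 4.5 mM final served as control.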
An asterisk follows results filed as active; ? = inconclusive; / = not tested or not shown; [ ] = another dose, or the depositor's remark. Sampled rows, rich in hits. Any-hit rate of the full collection: about 9.4%. Calls come from the whole dose curve; as a rule, active = well fitted curve in the direction sought with a large enough effect; inconclusive = small, poorly fitted or top-dose-only effect, or another doubt; inactive = no such curve, though single readings can be large; an effect the other way counts as inactive or inconclusive. Potency is the fitted concentration of half-maximal effect.

SMILES | NPC1 promoter act | FLuc counter | ELG1 genotoxic | ELG1 DNA repair | Rab9 promoter act | SMN2 splice up
O=S(=O)(N/N=C\C=C\c1ccccc1)c1ccc(Br)cc1 | -2.7% | 0.4% | -0.3% | -24.4% | 0.4% | 13.4%
Fc1ccc(NC(=S)Nc2cccnc2)cc1 | -2.4% | 2.8% | -7.7% | -13.0% | -2.3% | -8.5%
CCCCCc1ccc(S(=O)(=O)Nc2cc(C)ccn2)cc1 | -1.2% | 1.0% | -4.5% | 10.3µM* | -16.5% | /
Cc1nc2sc3c(c2c2nnc(SCC(=O)NCc4ccco4)n12)CCCC3 | -3.0% | ? | -0.6% | ? | 0.4% | -12.1%
CN=c1scc(-c2ccc(OC)cc2)n1/N=C(\C)c1cccnc1 | 13.6% | 12µM* | -1.8% | 18.3µM* | 1.2% | -20.7%
BrC(Br)C(Br)Br | / | / | / | / | / | 4.9%
CCOC(=O)c1sc2nc3c(cc2c1N)COC(C(C)C)C3 (configuration not stated) | 0.794µM* | 0.12µM* | 0.13µM* | ? | ? | -84.1%
CC(C)(C)c1ccc(C(=O)N/N=C/c2cccc(Cl)c2)cc1 | ? | 4.78µM* | -5.7% | ? | ? | 1.4%
Cc1cccc(Nc2nnc(SCC(=O)Nc3cccc(S(=O)(=O)N4CCCCC4)c3)s2)c1 | 13.9% | 2.69µM* | 13.3% | ? | 4.3% | 0.5%[1.84 µM]
CC1CCC(=C(C#N)c2nc(-c3cc4ccccc4oc3=O)cs2)CC1 (configuration not stated) | 3.55µM* | 2.69µM* | 6.51µM* | ? | 3.98µM* | ?
Cc1nc(N2CCC(C)CC2)c2c(C)c(C(=O)Nc3ccc4c(c3)OCCO4)sc2n1 | -8.0% | -9.9% | -6.7% | 10.3µM* | -0.1% | /
C/C(=N\Nc1ccc(C(=O)O)cc1)c1ccc(Cl)s1 | 0.398µM* | 0.953µM* | 8.4% | ? | 0.282µM* | /
O=S1(=O)C=C(Sc2nc3ccccc3s2)c2ccccc21 | -32.5% | 2.69µM* | -44.7% | ? | -33.9% | -107.5%
C=CCOc1ccc(/C=N/NC(=O)c2cc3c(OC)cc(OC)cc3[nH]2)cc1 | 3.7% | ? | -10.0% | ? | 6.6% | /
COC(=O)c1sc(-c2cccs2)cc1N | ? | 12µM* | ? | ? | 26.5% | /
Cc1ccc(-c2cc(C(=O)Nc3cccnc3)c3ccccc3n2)s1 | 13.0% | 9.53µM* | -9.7% | -3.5% | 6.7% | /
Cc1cccc(-n2ncc3c(NNC(=O)c4ccco4)ncnc32)c1 | 1.8% | ? | 5.8% | -3.7% | 11.3% | /
CCOC(=O)c1sc(NC(=O)c2cncc(Br)c2)nc1C | -13.8% | 2.13µM* | 18.4µM* | ? | 17.2% | 4.47µM*
O=C(CCC1N=C2c3ccccc3N=C(SCc3ccc(Cl)cc3)N2C1=O)N1CCN(c2ccccc2)CC1 (configuration not stated) | / | 5.1% | / | / | / | -2.7%
COC(=O)c1sccc1NC(=O)c1ccc(C)o1 | -8.8% | -6.8% | 1.0% | -10.9% | -4.3% | -13.7%
CC(C)Oc1ccc(CNC(=O)CN2C(=O)c3cccnc3Oc3ccc(Cl)cc32)cc1 | / | -13.3% | / | / | / | /
COc1ccc(OCC(=O)NC(=S)N2CCCc3ccccc32)cc1 | 7.2% | 26.9µM* | 10µM* | ? | -1.0% | 15.2%
O=C(Nc1ccc2c(c1)OCO2)C1CCCN1C(=O)Nc1cccc(F)c1 (configuration not stated) | -3.1% | -1.6% | -2.8% | ? | 13.1% | -4.3%
O=C(O)CSc1cc(-c2ccccc2)nc2ccccc12 | / | / | / | / | / | -6.5%[9.22 µM]
COc1cc(C)ccc1OCc1cc(C(=O)N2CCC(c3ccc(F)cc3)C2)no1 (configuration not stated) | 2.24µM* | 7.57µM* | ? | ? | 2.24µM* | /
SMILES | NPC1 promoter act | FLuc counter | ELG1 genotoxic | ELG1 DNA repair | Rab9 promoter act | SMN2 splice up
CCOC(=O)CN1C(=O)S/C(=C/C=C/c2ccc(N(C)C)cc2)C1=O | ? | 4.78µM* | ? | ? | 3.55µM* | ?
N/C(=N\OC(=O)c1ccccc1)c1ccccn1 | 1.78µM* | 0.269µM* | ? | ? | 1µM* | /
COCCn1c(CNC(=O)c2ccc(C)cc2)nc2cccnc21 | / | -1.6% | / | / | / | /
CC(=O)c1cccc(NC(=O)NC2CCCCCCC2)c1 | 25.4% | 16.9µM* | 1.6% | ? | 24.2% | /
CC(=O)Nc1ccc(S(=O)(=O)NC2=C(N3CCN(C)CC3)C(=O)c3ccccc3C2=O)cc1 | 2.7% | ? | -12.7% | 18.3µM* | 2.8% | /
CC(C)N(C)C | / | / | / | / | / | -0.8%
COc1cccc(CNC(=O)Cn2c(=O)ccc3cc(S(=O)(=O)N4CCC(C)CC4)ccc32)c1 | / | -1.7% | / | / | / | /
Cc1c(-c2ccc(Cl)cc2)c(=O)oc2c(CN3CCN(CCO)CC3)c(O)ccc12 | / | -7.3% | / | / | / | /
CC1=CN2C(=N)/C(=C/c3ccc(Sc4ccc(C)cc4)o3)C(=O)N=C2S1 | 6.5% | 19µM* | 1.3% | 26.4% | -8.1% | 2.4%
O=C(Nc1sc2c(c1C(=O)O)CCCCC2)c1cccs1 | ? | 2.69µM* | 6.7% | ? | 4.47µM* | ?
CCc1ccc(NC(=O)Cn2c(=O)n(Cc3ccccc3)c(=O)c3oc4ccccc4c32)cc1 | / | -3.9% | / | / | / | /
C[C@@H](NC(=O)C1(N)CCCC1)C(=O)O | / | / | / | / | / | -13.0%[9.22 µM]
O=C(CNC(=O)c1ccc(Cl)cc1Cl)NCC1CCCO1 (configuration not stated) | 11.1% | 23.9µM* | 2.2% | ? | 12.3% | /
COc1ccccc1/C=N/Nc1nncc2ccccc12 | ? | 9.53µM* | ? | ? | 3.55µM* | 10µM*
Cn1cccc1/C=N/NC(=O)c1ccco1 | 13.9% | ? | ? | ? | 18.4% | 22.3%
Cc1cccc(-c2nnc(SCc3ccccc3)o2)c1 | ? | 10.7µM* | ? | ? | ? | ?
Cc1ccc(NC(=O)c2ccc3nc[nH]c3c2)c(O)c1 | 3.16µM* | 19µM* | ? | ? | ? | 12.6µM*
Cc1ccccc1C(=O)Nc1ccc(C(=O)N/N=C/c2ccccn2)cc1 | -3.3% | -3.7% | 0.0% | -4.5% | -0.1% | /
Cc1cccc(OCc2nc(-c3nonc3N)no2)c1C | 3.16µM* | ? | 10.3µM* | ? | ? | 10µM*
